APE1 inh = inhibitors of human APE1 endonuclease. P27695. recombinant APE1, TAMRA/BHQ-2 abasic DNA cleavage fluorescence. Potency, µM (top dose mostly 65.8 µM), actives largely listed as inhibitors. 350,000 compounds, 0.35% hits; further: nearly all actives have a fitted effect of over 55% in size
Target sequence (P27695 whole entry, looked up): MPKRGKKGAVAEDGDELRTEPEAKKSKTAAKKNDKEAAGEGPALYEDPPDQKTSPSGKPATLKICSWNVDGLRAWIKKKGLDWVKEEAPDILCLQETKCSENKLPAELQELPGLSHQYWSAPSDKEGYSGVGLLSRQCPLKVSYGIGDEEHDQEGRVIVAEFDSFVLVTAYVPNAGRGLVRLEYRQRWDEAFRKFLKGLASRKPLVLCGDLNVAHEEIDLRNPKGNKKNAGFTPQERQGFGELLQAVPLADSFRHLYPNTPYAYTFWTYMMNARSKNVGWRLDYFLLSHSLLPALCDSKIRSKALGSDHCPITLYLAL
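APE1 at 0.75 nM preincubated 15 min at room temperature with compound. Reaction then started with 50 nM double-stranded THF-abasic substrate labelled with TAMRA/BHQ-2, and 525/598 nm fluorescence read kinetically. Activity taken as third-minus-first read difference, normalized to DMSO and NSC13755 controls.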
WRN helicase inh = inhibitors of human WRN helicase; Q14191; WRN helicase unwinding, fluorescent forked duplex, kinetic; Potency, µM (titrated, usually from 114 µM), most hits filed as inhibitors; 360,000 compounds, 0.46% hits; further: nearly all actives have a fitted effect of over 55% in size
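Kinetic red-fluorescence monitoring (525/598 nm) tracks WRN helicase activity after 100 nM fluorophore-quencher forked duplex and 2 mM ATP are added to 20 nM enzyme pretreated 15 min at room temperature with compound.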
RECQ1 inh = blocks DNA unwinding by human RECQ1 | P46063 | RECQ1 DNA unwinding, red fluorescence kinetic read | Potency, µM (series often up to 57.3 µM), actives largely listed as inhibitors | 240,000 compounds, 0.54% hits; further: nearly all actives have a fitted effect of over 30% in size
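RECQ1T1 50 nM; forked duplex (20 bp + 30-nt ss tails) 200 nM, ATP 2 mM final; pH 8.0, 2 mM MgCl2, 2.5 ug/ml poly(dI-dC); 15 min compound preincubation; discontinuous kinetic read over 2 h at RT.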
PI5P4K alpha inh = inhibitors of human PI5P4K alpha | PI5P4Kalpha enzyme, ADP-Glo luminescence, 60 min; active compounds read low | max response, % | 330,000 compounds, 1.2% hits | P48426; active means max response of -50% or lower; inconclusive means between -30% and -50%; inactive means -30% or higher; further: value at the top dose of about 77 µM
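Compounds were pin-transferred onto PI5P4Kalpha and substrate in HEPES pH 7.4 buffer with EGTA, CHAPS and 5% DMSO. ATP (5 microM final) started the reaction, which ran 60 minutes at room temperature before ADP-Glo detection.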
BLM inh = inhibitors of human Bloom syndrome helicase BLM. P54132. recombinant BLM DNA unwinding, fluorescence dequenching. Potency, µM (highest dose often 56.1 µM), usual class: inhibitors. 350,000 compounds, 0.2% hits; further: nearly all actives have a fitted effect of over 35% in size
FEN1 inh = inhibitors of human flap endonuclease 1; P39748; Recombinant FEN1 flap cleavage, fluorescence, 15 min; Potency, µM (top dose mostly 114 µM), hits mostly inhibitors; 390,000 compounds, 0.35% hits; further: nearly all actives have a fitted effect of over 65% in size
Target sequence (P39748 whole entry, looked up): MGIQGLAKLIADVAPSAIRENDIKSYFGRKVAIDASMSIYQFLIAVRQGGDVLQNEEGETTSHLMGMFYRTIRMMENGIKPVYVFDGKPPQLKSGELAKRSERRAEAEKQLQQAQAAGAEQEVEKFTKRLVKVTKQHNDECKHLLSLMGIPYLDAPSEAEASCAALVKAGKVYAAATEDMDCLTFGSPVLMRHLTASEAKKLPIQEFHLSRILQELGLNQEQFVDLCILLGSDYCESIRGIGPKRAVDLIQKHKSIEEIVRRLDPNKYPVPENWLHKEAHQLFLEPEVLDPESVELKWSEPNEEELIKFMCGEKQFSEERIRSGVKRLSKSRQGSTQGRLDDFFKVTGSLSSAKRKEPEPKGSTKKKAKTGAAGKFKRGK
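Enzyme 10 nM, 15 min RT preincubation with compound; start with substrate 50 nM final; reads at 0 and 15 min; qHTS titration, four-parameter Hill fit.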
Numbers stand for hits; [ ] = dose if it differs, or a comment. Shown are actives, neighbours in structure and some others; about 1.5% of the full set was active somewhere. Unless noted, the call rests on the fitted dose curve; in most records, active means well fitted curve in the direction sought with a large enough effect; inconclusive means small, poorly fitted or top-dose-only effect, or another doubt; inactive means no such curve, though single readings can be large; an effect the other way counts as inactive or inconclusive.

Cc1cc(C(=O)O)ccc1-n1c(C)cc(/C=C2\SC(=O)NC2=O)c1C was read as APE1 inh inactive, WRN helicase inh inactive[11.6 µM], PI5P4K alpha inh -58, BLM inh inactive and FEN1 inh inactive.
Screening Cc1ccccc1S(=O)(=O)/N=C(/c1ccccc1)N1CCOCC1 returned APE1 inh inactive, WRN helicase inh inactive, RECQ1 inh inactive, PI5P4K alpha inh -52.4, BLM inh inactive and FEN1 inh inactive.
CCOC(=O)c1[nH]c(C)c(CCC(=O)N2CCN(c3cc(C)ccc3C)CC2)c1C was read as BLM inh inactive and FEN1 inh inactive.
C=Cc1c(C)c2cc3nc(cc4[nH]c(cc5nc(cc1[nH]2)C(C)=C5CCC(=O)OC)c(CCC(=O)O)c4C)[C@@]1(C)C3=CC=C(C(=O)OC)[C@H]1C(=O)OC was read as APE1 inh inactive.
Screening CCc1ccccc1NC(=O)c1nnn(Cc2ccc(Cl)cc2)c1N returned BLM inh inactive and FEN1 inh inactive.
`Cc1cc(C(=O)COC(=O)c2ccncc2)c(C)n1Cc1ccco1` gave APE1 inh inactive, WRN helicase inh inactive, RECQ1 inh inactive, PI5P4K alpha inh inactive, BLM inh inactive and FEN1 inh inactive.
Screening O=C1NC(=S)N/C1=C/C=C/c1ccccc1 returned APE1 inh inactive, WRN helicase inh inactive, RECQ1 inh inactive, PI5P4K alpha inh inactive, BLM inh inactive and FEN1 inh inactive.
For CN=c1nc(-c2ccccc2)n(-c2ccccc2)s1 the results were APE1 inh inactive, WRN helicase inh inactive, RECQ1 inh inactive, PI5P4K alpha inh -86 and FEN1 inh inconclusive.
Screening CCCCN1/C(=C/c2ccc3ccccc3[n+]2CC)Sc2ccccc21 returned APE1 inh inactive, WRN helicase inh inactive, RECQ1 inh inactive, PI5P4K alpha inh inactive, BLM inh inactive and FEN1 inh 40µM.
`CC(C)Cn1c(=S)[nH]c2cc(C(=O)O)ccc2c1=O` gave APE1 inh inactive, WRN helicase inh inactive, RECQ1 inh inactive, PI5P4K alpha inh -59, BLM inh inactive and FEN1 inh inactive.
Screening Cn1c(=O)[nH]c(NCCc2ccc(O)cc2)c([N+](=O)[O-])c1=O returned WRN helicase inh inactive, PI5P4K alpha inh -71 and FEN1 inh inactive.
NC(=O)CSc1nc2c(c(=O)n1-c1ccccc1)C1(CCCCC1)Cc1ccccc1-2 was read as APE1 inh inactive, WRN helicase inh inactive, RECQ1 inh inactive, PI5P4K alpha inh inactive, BLM inh inactive and FEN1 inh inactive.
`CC(=NO)c1ccc2c(c1)Cc1cc([N+](=O)[O-])ccc1-2` gave WRN helicase inh inactive, PI5P4K alpha inh -70 and FEN1 inh inactive.
For CCOC(=O)c1c(C)oc2nc(C)nc(NCc3cccc(OC)c3)c12 the results were BLM inh inactive and FEN1 inh inactive.
`COc1cc(/C=C(\C#N)C(=O)c2c[nH]c3ccccc23)cc(OC)c1O` gave APE1 inh inactive, WRN helicase inh inconclusive, RECQ1 inh inactive, PI5P4K alpha inh -75, BLM inh inactive and FEN1 inh inconclusive.
Screening COc1ccc2c(C)nc(Nc3nc(C)c(C)c(=O)[nH]3)nc2c1 returned APE1 inh inactive, WRN helicase inh inactive, RECQ1 inh inactive, BLM inh inactive and FEN1 inh 44.7µM.
`O=C(/C=C/c1ccc(Br)cc1)NC(=O)c1ccccc1O` gave APE1 inh inactive, WRN helicase inh inactive, RECQ1 inh inactive, PI5P4K alpha inh inactive, BLM inh inactive and FEN1 inh inactive.
Screening CN(C)S(=O)(=O)c1cccc(NC(=S)N/N=C/c2cc(Br)ccc2O)c1 returned APE1 inh inactive, WRN helicase inh inactive, RECQ1 inh inactive, PI5P4K alpha inh -61, BLM inh inactive and FEN1 inh inconclusive.
`COc1ccc(C(=O)Nc2ccncc2)cc1OC` gave APE1 inh inactive, WRN helicase inh inactive, RECQ1 inh inactive, BLM inh inactive and FEN1 inh inactive.
CC[C@@H](C)[C@@H](N)C1=N[C@H](C(=O)N[C@@H](CC(C)C)C(=O)N[C@@H](CCC(=O)O)C(=O)N[C@@H](C(=O)N[C@@H]2CCCCNC(=O)[C@@H](CC(N)=O)NC(=O)[C@@H](CC(=O)O)NC(=O)[C@@H](Cc3cnc[nH]3)NC(=O)[C@@H](Cc3ccccc3)NC(=O)[C@@H]([C@H](C)CC)NC(=O)[C@@H](CCCN)NC2=O)[C@@H](C)CC)CS1 was read as APE1 inh inactive.
For COc1cc2c(NC3CCN(C)CC3)nc(N3CCCN(C)CC3)nc2cc1OCCCN1CCCC1 the results were FEN1 inh 10µM.
For C=CCOc1c(Br)cc(/C=C2\SC(=Nc3ccccc3)NC2=O)cc1OC the results were APE1 inh inactive, WRN helicase inh inactive, PI5P4K alpha inh inactive, BLM inh inactive and FEN1 inh inactive.
Screening O=C1NC2CCCCC2C(=O)N1OS(=O)(=O)c1ccccc1 (configuration not stated) returned WRN helicase inh 50µM, PI5P4K alpha inh inactive and FEN1 inh inactive.
For CCOC(=O)c1c(S(=O)(=O)N2CCCC(C(=O)N3CCN(c4cccc(C)c4C)CC3)C2)c(C)n(C)c1C (configuration not stated) the results were BLM inh inactive and FEN1 inh inactive.
For O=C1C=C(c2ccc3c(c2)OCO3)C[C@@H](c2ccc3c(c2)OCO3)C1 the results were APE1 inh inactive, WRN helicase inh inactive, PI5P4K alpha inh inactive and FEN1 inh inactive.
`O=C(CC(C(=O)O)n1ccnc1)c1ccc(Cl)cc1` (configuration not stated) gave FEN1 inh inactive.
CC(=O)NC1C(=O)N(CCN2CCOCC2)c2ccc(F)cc21 (configuration not stated) was read as APE1 inh inactive, WRN helicase inh inactive[11.6 µM], PI5P4K alpha inh inactive, BLM inh inactive and FEN1 inh 50µM.
`O=C(O)c1ccc2[nH]c3c(c2c1)CSCC3` gave APE1 inh inactive, WRN helicase inh inactive, RECQ1 inh inactive, PI5P4K alpha inh inactive, BLM inh inactive and FEN1 inh inactive.
Screening S=c1[nH]nc(Nc2ccccc2Cl)s1 returned APE1 inh inactive, WRN helicase inh inactive, RECQ1 inh inactive, PI5P4K alpha inh -77.7, BLM inh inactive and FEN1 inh inactive.
`O=C(O)c1ccccc1NC(c1ccccc1)c1ccc2cccnc2c1O` (configuration not stated) gave WRN helicase inh 14µM, PI5P4K alpha inh -57 and FEN1 inh inactive.
`C=CCn1c(SCc2cc([N+](=O)[O-])cc3c2OCOC3)nc2cc(C(=O)O)ccc2c1=O` gave APE1 inh inactive, WRN helicase inh inactive, RECQ1 inh inactive, PI5P4K alpha inh -73.8, BLM inh inactive and FEN1 inh inactive.
`CCN(CC)CCOC(=O)c1ccc(N/C=C(/C#N)c2nc(-c3ccc(OC)c(OC)c3)cs2)cc1` gave APE1 inh inactive, WRN helicase inh inactive, RECQ1 inh inactive, PI5P4K alpha inh -76.7, BLM inh inactive and FEN1 inh inconclusive.
Screening NS(=O)(=O)c1ccc(-c2ccc(C=C3C(=O)c4ccccc4C3=O)o2)cc1 returned APE1 inh inactive, WRN helicase inh inactive, PI5P4K alpha inh inactive, BLM inh inactive and FEN1 inh inactive.

Assay outcomes (PubChem BioAssay)
